Drawing on the supplement of paper PMC10981050, this text covers cell viability for nine compounds.

Assay in all cases: cell viability relative to vehicle control; higher = less cytotoxic
Common to all, as to conditions: 10 µM

One assay concerns K562. A digest of the protocol: (§1)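 After removal of identity-inconsistent compounds, the Selleck bioactive, kinase and epigenetic probe libraries were screened on CRISPR-edited mutant clones and isogenic wild-type clones of four leukaemia lines. Plates were 384-well, each well holding 2000 cells in 50 µL medium and receiving a single 10 µM acoustically dispensed dose. CellTiter-Glo luminescence was read 48 h later, after the supernatant was taken off. Genedata Screener was used to express viability as percent of the on-plate vehicle control.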

The test system of another assay is MARIMO. The procedure, abridged:
as §1

A further assay has as its system MOLM14. A digest of the protocol:
as §1

The test system of a further assay is OCI-AML2. The procedure, abridged:
as §1

“And” between values parts separate entries of the source, which are not always exact repeats. Equal values may be shown once.

As to `CC1=CC(=O)c2ccccc2C1=O` [Menadione], the cell viability (in general, a read-out of living cells in per cent, often relative to untreated cells) in the assay with K562 (SRSF2 genotype: SRSF2 P95H/wt) is 95.2% and 95.7%; in the assay with K562 (SRSF2 genotype: SRSF2 wt/wt) it was 108%; in the assay on MARIMO (SRSF2 genotype: SRSF2 P95H/wt), 98.9%; with MARIMO (SRSF2 genotype: SRSF2 wt/wt) it was 93.1%; with MOLM14 (SRSF2 genotype: SRSF2 P95H/wt), 91.1%; in the assay on MOLM14 (SRSF2 genotype: SRSF2 wt/wt), 102%. Further, the cell viability in the assay on OCI-AML2 (SRSF2 genotype: P95H/wt) was determined as 14.8%; in the assay on OCI-AML2 (SRSF2 genotype: wt/wt) it was 12.8%.

For `CC1CNc2c(cccc2S(=O)(=O)N[C@@H](CCCNC(=N)N)C(=O)N2CC[C@@H](C)C[C@@H]2C(=O)O)C1` (some centres not stated) [Argatroban Monohydrate], the cell viability with K562 (SRSF2 genotype: SRSF2 P95H/wt) is 103% and 94.3%; in the assay with K562 (SRSF2 genotype: SRSF2 wt/wt) it was 96.2%; with MARIMO (SRSF2 genotype: SRSF2 P95H/wt), 96.9%; in the assay with MARIMO (SRSF2 genotype: SRSF2 wt/wt) it was 103%; with MOLM14 (SRSF2 genotype: SRSF2 P95H/wt), 97.8%; in the assay on MOLM14 (SRSF2 genotype: SRSF2 wt/wt), 106%. Besides, the cell viability in the assay on OCI-AML2 (SRSF2 genotype: P95H/wt) worked out at 93.6%; with OCI-AML2 (SRSF2 genotype: wt/wt), 94%.

On to `CCN(CC)c1ccc2cc(C(=O)O)c(=O)oc2c1` [7-(Diethylamino)coumarin-3-carboxylic acid], for which the cell viability in the assay on K562 (SRSF2 genotype: SRSF2 P95H/wt) is 112% and 101%; with K562 (SRSF2 genotype: SRSF2 wt/wt), 105%; in the assay with MARIMO (SRSF2 genotype: SRSF2 P95H/wt), 95.4%; in the assay with MARIMO (SRSF2 genotype: SRSF2 wt/wt), 108%; in the assay on MOLM14 (SRSF2 genotype: SRSF2 P95H/wt), 98%; in the assay with MOLM14 (SRSF2 genotype: SRSF2 wt/wt), 110%. Also, the cell viability in the assay with OCI-AML2 (SRSF2 genotype: P95H/wt) was 100%; with OCI-AML2 (SRSF2 genotype: wt/wt) it was 103%.

With `CN(CCO)CC(O)Cn1cnc2c1c(=O)n(C)c(=O)n2C` (configuration not stated) [Xanthinol Nicotinate], the cell viability with K562 (SRSF2 genotype: SRSF2 P95H/wt) was 99.3% and 90.3%; in the assay on K562 (SRSF2 genotype: SRSF2 wt/wt), 97.9%; in the assay with MARIMO (SRSF2 genotype: SRSF2 P95H/wt) it was 98.2%; with MARIMO (SRSF2 genotype: SRSF2 wt/wt) it was 105%; in the assay on MOLM14 (SRSF2 genotype: SRSF2 P95H/wt) it was 95.4%; in the assay on MOLM14 (SRSF2 genotype: SRSF2 wt/wt) it was 97.7%. The values for the cell viability with OCI-AML2 (SRSF2 genotype: P95H/wt) and with OCI-AML2 (SRSF2 genotype: wt/wt) were 73.7% and 90.5%, respectively.

Consider `Cc1nc2cc(F)c(F)cc2n1-c1cncc(Nc2ccc(C(F)(F)F)cc2)n1`, for which the cell viability in the assay on K562 (SRSF2 genotype: SRSF2 P95H/wt) is 10.5% and 26.5%; in the assay with K562 (SRSF2 genotype: SRSF2 wt/wt) it was 28%; in the assay on MARIMO (SRSF2 genotype: SRSF2 P95H/wt), 8.44%; in the assay on MARIMO (SRSF2 genotype: SRSF2 wt/wt) it was 6.32%; in the assay on MOLM14 (SRSF2 genotype: SRSF2 P95H/wt), 11.7%; in the assay with MOLM14 (SRSF2 genotype: SRSF2 wt/wt) it was 2.75%. In addition, the cell viability was 6.57% with OCI-AML2 (SRSF2 genotype: P95H/wt) and 9.7% in the assay on OCI-AML2 (SRSF2 genotype: wt/wt).

In the case of `CC(C)=CCC/C(C)=C/C=O` [Citral], the cell viability with K562 (SRSF2 genotype: SRSF2 P95H/wt) is 96% and 106%; with K562 (SRSF2 genotype: SRSF2 wt/wt), 94.4%; with MARIMO (SRSF2 genotype: SRSF2 P95H/wt), 88.4%; in the assay with MARIMO (SRSF2 genotype: SRSF2 wt/wt), 98.9%; in the assay on MOLM14 (SRSF2 genotype: SRSF2 P95H/wt) it was 88.2%; in the assay with MOLM14 (SRSF2 genotype: SRSF2 wt/wt) it was 94.8%. The cell viability in the assay with OCI-AML2 (SRSF2 genotype: P95H/wt) turned out to be 95.3%; in the assay with OCI-AML2 (SRSF2 genotype: wt/wt) it was 92%.

For `CNC(=O)CN1CCC(Oc2cc3c(Nc4cccc(Cl)c4F)ncnc3cc2OC)CC1`, the cell viability was 85.2% and 96% in the assay on K562 (SRSF2 genotype: SRSF2 P95H/wt); 91.9% in the assay on K562 (SRSF2 genotype: SRSF2 wt/wt); 93.6% in the assay on MARIMO (SRSF2 genotype: SRSF2 P95H/wt); 100% with MARIMO (SRSF2 genotype: SRSF2 wt/wt); 79.5% in the assay on MOLM14 (SRSF2 genotype: SRSF2 P95H/wt); 93.1% in the assay on MOLM14 (SRSF2 genotype: SRSF2 wt/wt). Besides, the values for the cell viability with OCI-AML2 (SRSF2 genotype: P95H/wt) and in the assay with OCI-AML2 (SRSF2 genotype: wt/wt) were 73.8% and 79.5%, respectively.

For `CC/C(=C(/c1ccc(/C=C/C(=O)O)cc1)c1ccc2[nH]ncc2c1)c1ccc(F)cc1Cl` [Brilanestrant (GDC-0810, ARN-810)], the cell viability in the assay with K562 (SRSF2 genotype: SRSF2 P95H/wt) was 100% and 106%; with K562 (SRSF2 genotype: SRSF2 wt/wt) it was 96.2%; with MARIMO (SRSF2 genotype: SRSF2 P95H/wt), 102%; in the assay on MARIMO (SRSF2 genotype: SRSF2 wt/wt), 95.1%; with MOLM14 (SRSF2 genotype: SRSF2 P95H/wt), 86.8%; with MOLM14 (SRSF2 genotype: SRSF2 wt/wt) it was 92.3%. Moreover, the cell viability in the assay on OCI-AML2 (SRSF2 genotype: P95H/wt) was determined as 96.9%; in the assay with OCI-AML2 (SRSF2 genotype: wt/wt), 102%.

As for `COc1cc(F)c(F)c(Nc2ccc(I)cc2F)c1NS(=O)(=O)C1(C[C@H](O)CO)CC1` [Refametinib (RDEA119, Bay 86-9766)], the cell viability in the assay with K562 (SRSF2 genotype: SRSF2 P95H/wt) is 53.8% and 59.1%; with K562 (SRSF2 genotype: SRSF2 wt/wt) it was 62.1%; in the assay with MARIMO (SRSF2 genotype: SRSF2 P95H/wt), 31.8%; in the assay with MARIMO (SRSF2 genotype: SRSF2 wt/wt) it was 33%; in the assay with MOLM14 (SRSF2 genotype: SRSF2 P95H/wt) it was 30.7%; with MOLM14 (SRSF2 genotype: SRSF2 wt/wt), 22.7%. Moreover, the values for the cell viability in the assay on OCI-AML2 (SRSF2 genotype: P95H/wt) and with OCI-AML2 (SRSF2 genotype: wt/wt) were 35.4% and 35.1%, respectively.
